# Screening data as filed in PubChem.
# Only some compounds are listed: those with a hit (about 1.1% of all), similar ones and a draw of the others.
# Mtb BioA inh: M. tuberculosis BioA enzyme inhibitors, primary screen, biochemical, plate reader, single point, HTS; purified M. tuberculosis BioA enzyme; inhibition, % at 9.99 µM; hit rate 0.096% among 360,000; AID 602481, 2012; in the data active = inhibition above about 40%
# CCHF vOTU inh-1: CCHFV vOTU protease inhibitors, primary screen, biochemical, Pep-AMC substrate, fluorescence; Crimean-Congo hemorrhagic fever virus L polyprotein viral ovarian tumor (vOTU) protease …; inhibition, % at 11.5 µM; hit rate 0.55% among 370,000; note: 0% = vehicle wells with enzyme and 100% = no enzyme wells
# Mtb bLac sens: beta-lactam sensitization of Mtb H37Rv, H37Rv. M. tuberculosis H37Rv growth with meropenem, percent inhibition. inhibition, % at 25 µM. hit rate 0.27% among 330,000. AID 434955, 2010; call rule not given here;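 note: growth measured after seven days incubation then overnight dye step; 0% = bacteria only wells and 100% = bacteria with antibiotic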
# RecA splice inh: Mtb RecA intein splicing inhibitors, primary screen, biochemical, fluorescence, HTS; Protein RecA (Mycobacterium tuberculosis (strain ATCC 25618 / H37Rv)), P9WHJ3; cell-free RecA intein splicing; inhibition, % (concentration not given with the values); hit rate 0.75% among 290,000; AID 2221, 2009; in the data active = inhibition above about 30%;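 note: 0% = vehicle wells and 100% = reference inhibitor control wells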
# Target sequence (P9WHJ3 whole entry, looked up, canonical isoform): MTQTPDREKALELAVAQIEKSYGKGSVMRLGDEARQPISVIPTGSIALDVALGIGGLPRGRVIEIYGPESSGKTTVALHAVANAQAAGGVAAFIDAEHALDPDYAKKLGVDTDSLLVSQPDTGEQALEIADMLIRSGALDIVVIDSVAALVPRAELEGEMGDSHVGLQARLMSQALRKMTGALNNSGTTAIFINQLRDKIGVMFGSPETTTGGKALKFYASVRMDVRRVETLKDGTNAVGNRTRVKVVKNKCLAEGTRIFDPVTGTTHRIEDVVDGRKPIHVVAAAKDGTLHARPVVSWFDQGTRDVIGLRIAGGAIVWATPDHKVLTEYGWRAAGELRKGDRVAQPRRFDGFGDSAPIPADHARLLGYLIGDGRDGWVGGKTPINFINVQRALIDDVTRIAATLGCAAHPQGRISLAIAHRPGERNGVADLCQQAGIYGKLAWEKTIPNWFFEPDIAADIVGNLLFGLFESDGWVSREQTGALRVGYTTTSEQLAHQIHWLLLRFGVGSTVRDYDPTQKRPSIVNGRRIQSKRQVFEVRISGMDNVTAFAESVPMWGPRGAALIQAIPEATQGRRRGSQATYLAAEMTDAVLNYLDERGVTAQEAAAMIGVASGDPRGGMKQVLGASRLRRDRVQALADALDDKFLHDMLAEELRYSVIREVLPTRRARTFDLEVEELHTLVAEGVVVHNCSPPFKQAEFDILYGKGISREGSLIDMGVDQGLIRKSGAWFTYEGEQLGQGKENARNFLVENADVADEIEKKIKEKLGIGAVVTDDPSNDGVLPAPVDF
# Y pestis TopoI: Yersinia pestis topoisomerase I inhibitors, primary screen, biochemical, cleavage product accumulation, plate reader, single point; activity, % at 10 µM; Y. pestis Topo-I cleavage product accumulation; AID 504884, 2011; hit rate 0.064% among 360,000; DNA topoisomerase I (Yersinia pestis CO92); in the data active = activity above about 50%, passing the limit was not always enough
# BJeLR viability: MLPCN primary cell-based screen for lethality selective to Ras in HRASV12 cells. AID 1554, 2009. hit rate 0.17% among 300,000. BJeLR (HRASV12) viability, CellTiter-Glo ATP luminescence, 48 h. inhibition, % (no concentration beside the values); in the data active = inhibition above about 50%
# CCHF vOTU inh-2: CCHFV vOTU protease inhibitors, confirmation, biochemical, Pep-AMC substrate, fluorescence. shares compounds with CCHF vOTU inh-1. Recombinant CCHFV vOTU. inhibition, % at 11.5 µM. hit rate 17% among 1,900. AID 686976, 2013
# An asterisk follows results filed as active; x = no result given. Cut-off read from the data, not from the text of the source, unless noted: active = inhibition above about 30%; inactive = the rest.
SMILES,Mtb BioA inh,CCHF vOTU inh-1,Mtb bLac sens,RecA splice inh,Y pestis TopoI,BJeLR viability,CCHF vOTU inh-2
CC[C@H](CO)Oc1cc(NCc2cccc(N)c2)c2ncn(C(C)C)c2c1,x,75.3*,x,x,x,x,56.8*
CCOc1ccc(S(=O)(=O)NCc2ccco2)c2ccccc12,0.3,32.1*,-1.8,9.2,-0.8,4.3,-3.9
CCc1nc2c(OCCC3CCCCC3)cccn2c1N(C)C(=O)c1ccncc1,1.6,31.5*,x,x,33.2,x,-1.2
C[C@H]1CN([C@@H](C)CO)C(=O)Cc2cc(NC(=O)Cc3ccccc3)ccc2O[C@@H]1CN(C)Cc1ccc2c(c1)OCO2,3.5,x,x,x,x,x,x
CN(C)C(=O)C[C@@H]1CC[C@@H](NC(=O)Nc2cccc(F)c2)[C@H](CO)O1,4.0,x,x,x,x,x,x
CCC(=O)NC1=C(Cl)C(=O)C(NC(=O)CC)=C(Cl)C1=O,-1.8,97.0*,x,x,-9.1,x,8.9
CCCc1cc(=O)[nH]c(SCC(=O)Nc2cc(S(=O)(=O)N(CC)c3ccccc3)ccc2Cl)n1,1.3,35.5*,-9.3,x,19.0,x,10.9
COC(=O)C[C@@H]1CC[C@H]2[C@@H](COc3ccc(NS(C)(=O)=O)cc3C(=O)N2C)O1,2.8,x,x,x,x,x,x
C=CCC[C@H](Cc1ccc(F)cc1)C(=O)OC[C@H](Cc1c[nH]c2ccccc12)NC(=O)[C@@H](CC=C)CC(=O)N(CCO)Cc1ccccc1,-3.4,16.0,-2.1,x,31.1,x,x
COc1cc(CN2CCN(C(C)C)C(CCO)C2)ccc1OCc1ccccc1 (stereo unspecified),x,30.0*,-8.1,-3.0,1.3,-7.4,-5.4
C[C@@H]1CN([C@H](C)CO)S(=O)(=O)c2ccc(C3=CCCCC3)cc2O[C@H]1CN(C)C(=O)C1CC1,2.1,x,x,x,x,x,x
C=CC[C@@H](CC(=O)N[C@H](CO)Cc1ccccc1)C(=O)N[C@@H](COC(=O)[C@@H](CC=C)CC(=O)OC(C)(C)C)Cc1c[nH]c2ccccc12,-0.9,31.0*,-2.0,x,19.7,x,-10.8
O=C(NCC[C@H]1CC[C@H](NC(=O)Nc2cc(F)ccc2F)[C@H](CO)O1)Nc1ccc(Cl)cc1,-1.5,x,x,x,x,x,x
C[C@H]1CCCCO[C@H](CN(C)S(=O)(=O)c2ccc(F)cc2)[C@@H](C)CN([C@@H](C)CO)C(=O)c2cc(NS(=O)(=O)c3ccc(Cl)cc3)ccc2O1,-1.8,x,x,x,x,x,x
CCCCC[C@@H](C)N1C[C@@H](COCc2ccccc2)Oc2cc(N3CCC[C@@H]3CO)ccc2S1(=O)=O,x,34.6*,x,x,x,x,7.9
CNC[C@H]1Oc2ccc(NC(=O)C3CC3)cc2C(=O)N([C@@H](C)CO)C[C@H]1C,-0.5,x,x,x,x,x,x
C/C(=N\NC(=O)c1cc(O)ccc1O)c1cccc(NC(=O)c2ccc(Cl)cc2)c1,8.4,5.6,2.5,-5.3,-10.2,2.1,x
CCC(NC(=O)Nc1ccc(O)cc1)(C(F)(F)F)C(F)(F)F,-0.7,62.6*,-3.9,x,-2.0,x,3.0
CCCCn1c(-c2ccsc2)nc2c1c(=O)[nH]c(=O)n2CCC,0.7,-12.5,-5.5,-5.5,0.3,-0.3,x
Cc1nc2c(C(=O)NCCC(C)C)c[nH]n2c(=O)c1Cc1ccccc1F,5.3,40.7*,0.1,5.4,-3.4,3.5,12.1
CCCCN(C)C(=O)c1ccc(Nc2nc(C(N)Cc3ccc(C(F)(F)F)cc3)cs2)nc1 (stereo unspecified),-1.8,32.2*,x,x,0.7,x,-9.4
O=C(Nc1cccc([N+](=O)[O-])c1)NC1CCS(=O)(=O)C1 (stereo unspecified),1.6,-3.3,3.0,1.8,-0.7,13.4,x
COc1ccccc1C(CCN(Cc1cccs1)C(C)=O)c1ccco1 (stereo unspecified),-1.0,10.9,9.3,19.3,8.4,0.3,x
O=C(C[C@H]1C=C[C@H](NC(=O)C2CCC2)[C@@H](CO)O1)NC1CCC1,-1.9,x,x,x,x,x,x
COC(=O)C1CN(Cc2ccc(F)cc2)CCS(=O)(=O)N1Cc1cn(Cc2ccc(F)cc2)nn1 (stereo unspecified),x,30.0*,x,x,x,x,-9.9
SMILES,Mtb BioA inh,CCHF vOTU inh-1,Mtb bLac sens,RecA splice inh,Y pestis TopoI,BJeLR viability,CCHF vOTU inh-2
CN1CCS/C1=C\C=C1/SC(=S)N(CC(=O)O)C1=O,x,30.2*,x,x,3.3,1.7,13.2
Cc1cccc(CN2CCN(C(=O)Cc3ccccc3)CC2)c1,0.6,4.5,-9.4,0.2,10.0,2.5,x
CO[C@H]1CN(C)C(=O)c2cc(NC(=O)C3CC3)ccc2OC[C@H](C)N(C)C[C@@H]1C,2.1,x,x,x,x,x,x
CC(C)Oc1cccc(C(=O)C2CCCN(C(=O)c3cc(C(F)(F)F)[nH]n3)C2)c1 (stereo unspecified),-2.5,27.8,-7.2,-1.0,15.2,1.8,x
C[C@@H]1CN([C@H](C)CO)C(=O)c2cc(NC(=O)c3ccncc3)ccc2O[C@@H](C)CCCCO[C@@H]1CN(C)S(=O)(=O)c1ccccc1,-2.8,x,x,x,x,x,x
C[C@H]1CN([C@@H](C)CO)C(=O)Cc2cc(NS(C)(=O)=O)ccc2O[C@H]1CN(C)C(=O)Nc1ccc(C(F)(F)F)cc1,-1.9,x,x,x,x,x,x
O=c1oc2ccccc2c(O)c1C(c1ccc([N+](=O)[O-])cc1)c1c(O)c2ccccc2oc1=O,13.2,21.8,x,28.4,-6.9,2.3,x
CC(=O)Nc1cc(-c2ccccc2N(C)C)cn2c(-c3cccc(C(F)(F)F)c3)cnc12,-5.8,33.6*,x,x,-14.3,x,-2.4
COC(=O)[C@]12C[C@H](CC(=O)NCCC(C)C)C(=O)N(Cc3ccc4c(c3)OCO4)C1=C[C@H](C(C)(C)C)O[C@@H]2C,x,31.8*,x,x,x,x,-2.7
CN1OC[C@@H]2CN(C(=O)c3ccc([N+](=O)[O-])cc3)[C@H](c3ccccc3Br)C[C@@H]21,x,38.9*,x,x,x,x,-16.0
O=C(Cn1nnc(-c2cccc(C(F)(F)F)c2)n1)NNS(=O)(=O)c1cccc(C(F)(F)F)c1,2.5,32.2*,0.3,x,6.0,-4.7,-5.5
CCCCCCCCNS(=O)(=O)/C=C/c1ccccc1CNC(=O)OC(C)(C)C,x,36.3*,x,x,x,x,16.1
CCc1nnc(N/N=C/c2ccccc2F)n1N,x,77.3*,17.0,-1.4,-1.8,-1.4,-4.3
Cc1ccc(NC(=O)COC(=O)C2C3CC4OC(=O)C2C4C3)cc1 (stereo unspecified),0.1,39.5*,-6.1,-4.6,3.3,-11.3,-22.4
CCCCC[C@@H](C)N1C[C@@H](COCc2ccccc2)Oc2cc(N3CC[C@@H](N(C)C)C3)ccc2S1(=O)=O,x,34.7*,x,x,x,x,1.6
CCC(=O)Nc1ccc2c(c1)C(=O)N(C)[C@H]1CC[C@H](CC(=O)NCCCN(C)C)O[C@@H]1CO2,-0.5,x,x,x,x,x,x
